Records with an inconclusive call do not appear. Active and inactive are the calls of the source. Calls come from the whole dose curve; as a rule, active = well fitted cell-killing curve with a large enough effect; inconclusive = small, poorly fitted or top-dose-only effect, or effect the other way; inactive = flat fitted curve, though single readings scatter.
% is set by controls: 0 for no effect and ±100 for the full control effect.

For this assay, the system named is CASKI. As to the kind of experiment: Primary qHTS to identify gynecologic anti-cancer compounds using libraries of approved drugs and bioactive compounds (AID 1345084). Note: nearly all actives have a fitted effect of over 55% in size. The following applies: Gynecologic cancer cell panel viability, ATPlite luminescence, 48 h; series mostly up to 57.5 µM; activity change, negative = cytotoxicity: at the top concentration. Put shortly: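 48 h compound exposure at 37 C, 5% CO2; five-point qHTS. ATPlite luminescence readout of cell ATP.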
A general note: In qHTS, concentration-response curves come from the screen itself.
Regarding `CCNC1(C(N)=O)CN(c2nc(C)nc3c(-c4ccc(Cl)cc4)c(-c4ccccc4Cl)nn23)C1`, the “activity change, negative = cytotoxicity” value was -4.37% (inactive). In the case of `O=C([C@@H]1CCCN(c2ccc3[nH]c(C4(n5cc(Cl)cn5)CC4)nc3n2)C1)N1CCCC1`, the “activity change, negative = cytotoxicity” value is -0.0828% (inactive).

Consider `Cn1ccc(NC(=O)c2cc(Oc3ccc(C(=O)N4CCC4)c(F)c3)c3c(c2)OC(C)(C)C3)n1`, for which the “activity change, negative = cytotoxicity” value is 16.5% (inactive). As for `CC1(CO)CC2C(O)C3=C(CC(C)(O)C2C1)C(=O)OC3` (configuration not stated), the “activity change, negative = cytotoxicity” value is -6.53% (inactive). Turning to `C[C@@H]1O[C@@H](O[C@H]2[C@@H]3C=CO[C@@H](O[C@@H]4O[C@H](CO)[C@@H](O)[C@H](O)[C@H]4O)[C@@H]3[C@@]3(CO)O[C@@H]23)[C@H](O)[C@H](OC(=O)/C=C/c2ccccc2)[C@H]1O`, the “activity change, negative = cytotoxicity” value is -14% [at 25.3 µM] (inactive). For `CC(=O)O[C@@H]1CC2C(/C=C(\C)C(=O)[C@@]3(O)C[C@@H](C)[C@H](OC(=O)c4ccccc4)C3/C=C/1C)C2(C)C` (some centres not stated), the “activity change, negative = cytotoxicity” value was 4.1% [at 25.3 µM] (inactive). In the case of `COCCCNC(=O)c1ccc(Cn2c(=O)c3ccccc3n(Cc3ccc(C(C)C)cc3)c2=O)cc1`, the “activity change, negative = cytotoxicity” value is -1.67% (inactive). For `Cc1ccc(C(C)C)c(O[C@@H]2O[C@H](CO)[C@@H](O)[C@H](O)[C@H]2O)c1`, the “activity change, negative = cytotoxicity” value is -7.54% [at 38.5 µM] (inactive). For `O=C(Nc1ccccc1)N1CCC(Cc2cnc3ccccc3c2)CC1`, the “activity change, negative = cytotoxicity” value is 13.2% (inactive).

Regarding `CN(C)CCOc1cc(NS(=O)(=O)c2c(Cl)cc(C(F)(F)F)cc2Cl)ccc1Cl`, the “activity change, negative = cytotoxicity” value is -7.88% (inactive). `COc1ccc(NC(=O)C2C[C@H](C)CC[C@H]2C(C)C)cc1` (some centres not stated): the “activity change, negative = cytotoxicity” value was 9.47% (inactive). With `Cc1noc(-c2ccc(-c3ccc(CC(=O)O)cc3)cc2)c1NC(=O)O[C@H](C)c1ccccc1Cl`, the “activity change, negative = cytotoxicity” value is -3.5% (inactive). As for `Cc1cccc(N2CCN(C(=O)c3cc(S(=O)(=O)N(C)C)ccc3N3CCCC3)CC2)c1C`, the “activity change, negative = cytotoxicity” value was 2.88% (inactive).

On to `C[C@]12CC[C@@H]3c4ccc(O)c(O)c4CC[C@H]3[C@@H]1CCC2=O`, for which the “activity change, negative = cytotoxicity” value was -2.37% (inactive). Consider `O=C(Nc1ccccc1)c1ccc(Nc2nnc(-c3ccc(O)cc3)c3ccccc23)cc1`, for which the “activity change, negative = cytotoxicity” value was -4.71% (inactive). Consider `CC1(NC(=O)c2ccc(C#Cc3cccc(F)c3)cn2)COC1`, for which the “activity change, negative = cytotoxicity” value is -0.188% (inactive).

With `COc1ccc(S(=O)(=O)N2CCC[C@H]2C(=O)Nc2cc(C)cc(C)c2)cc1`, the “activity change, negative = cytotoxicity” value is 0.772% (inactive). As for `COc1cc(C2OC(c3ccc(OC)c(OC)c3)C(C)C2C)ccc1O` (configuration not stated), the figure is 5.91% [at 38.5 µM] (inactive).

On to `C#CCCCn1cc(-c2cccc3c2N[C@H](C)CC(=O)N3)cn1`, for which the “activity change, negative = cytotoxicity” value was -4.26% (inactive).

In the case of `CC(=O)O[C@@H]1[C@@H](O)[C@H](O[C@@H]2[C@@H](O)[C@@H](O)[C@H](O[C@H]3[C@H](O[C@H]4[C@H](O[C@H]5CC[C@@]6(C)C(CC[C@]7(C)C6CC=C6[C@@H]8CC(C)(C)CC[C@]8(C(=O)O)CC[C@]67C)[C@]5(C)CO)O[C@H](CO)[C@@H](O)[C@@H]4O)OC[C@@H](O)[C@@H]3O)O[C@H]2C)OC[C@H]1O` (some centres not stated), the activity change, negative = cytotoxicity is 17% [at 11.6 µM] (inactive). Take `CCC/C=C/C(=O)O[C@H]1CC(C)(C)CC2[C@@]13[C@H](O)C[C@]1(C)[C@@]2(CCC2[C@@]4(C)CC[C@H](O[C@@H]5O[C@H](C(=O)O)[C@@H](O)[C@H](O[C@@H]6O[C@H](CO)[C@H](O)[C@H](O)[C@H]6O[C@@H]6O[C@@H](C)[C@H](O)[C@@H](O)[C@H]6O[C@@H]6OC[C@](O)(CO)[C@H]6O)[C@H]5O[C@@H]5O[C@H](CO)[C@H](O)[C@H](O)[C@H]5O)C(C)(C)C4CC[C@]21C)O[C@H]3O` (some centres not stated): the activity change, negative = cytotoxicity is -0.213% [at 6.55 µM] (inactive). With `Cc1ccc(-c2ncc[nH]2)cc1NC(=O)c1ccc(OCc2ccccn2)cc1` the figure was 0.365% (inactive); with `COc1cc(CCc2ccc(OCC=C(C)C)cc2)cc(OC)c1OC`, 17% [at 38.5 µM] (inactive); with `CNC(=O)COC(=O)N1CCC(CCc2ccc(Cl)cc2)CC1`, 5.59% (inactive). With `COC1C=C(C)C(O)(CO)C2(C)CCCC(C)(C)C12` (configuration not stated) the figure was -0.1% (inactive); with `O=C(O)c1ccc(S(=O)(=O)N(Cc2ccc(OC(F)(F)F)cc2)c2ncc(C(F)(F)F)cc2Cl)cc1`, 17.2% (inactive). `C=C(C)C(=O)O[C@H]1[C@H]2C(=C)C(=O)O[C@@H]2/C=C(\CO)CC/C=C(/C=O)[C@@H]1O`: the “activity change, negative = cytotoxicity” value was 4.32% [at 38.5 µM] (inactive). Regarding `C=C[C@]1(C)C[C@H](O)[C@H]2C(=C)C(=O)O[C@@H]2[C@H]1C(=C)CO`, the “activity change, negative = cytotoxicity” value is 16% (inactive).

As to `COC(=O)c1ccnc(-c2cc(C(=O)Nc3ccc(C4(N)CC4)cc3)ccn2)c1`, the “activity change, negative = cytotoxicity” value is 9.66% (inactive). Take `O=C(Nc1ccc2[nH]c(=O)oc2c1)C(=O)N1CCC(Cc2ccc(F)cc2)CC1`: the “activity change, negative = cytotoxicity” value is 9.59% (inactive).

In the case of `O=C(Nc1cccnn1)N1CCN(c2nccc(-c3ccc(F)c(F)c3)n2)CC1`, the “activity change, negative = cytotoxicity” value is 8.68% [at 116 µM] (inactive).

Regarding `O=C(Nc1cc(C(F)(F)F)ccc1N1CCCCC1)c1ccncc1`, the “activity change, negative = cytotoxicity” value is 9.18% (inactive).

For the origin of these results see PubChem BioAssay (NCATS).
